PubChem BioAssay AID1224856 (National Center for Advancing Translational Sciences (NCATS), 2016)
Records with an inconclusive call do not appear. Values without a mark were called inactive. Activity calls are given as the source filed them. The call rests on the fitted dose curve; in most records, active means well fitted curve in the direction sought with a large enough effect; inconclusive means small, poorly fitted or top-dose-only effect, or another doubt; inactive means no such curve, though single readings can be large or run the other way.

Experiment: Cell viability assay for measurement of the protective activity of small molecules against cell death caused by Zika virus infection in human astrocytes
Settings: human astrocytes ZIKV-induced death, ATP luminescence, 72 h; series mostly up to 46.1 µM; protection from virus-induced death: at the top concentration
Text: National Center for Advancing Translational Sciences [NCATS] Johns Hopkins University School of Medicine Florida State University Assay Overview: Zika virus infection causes cell death in certain cell types including human neural progenitor cells (hNPCs), astrocytes, and astrocytoma cell line (SNB-19). This cell viability assay measures the ATP content (level) in human astrocytes using a luminescence readout that is proportional to viable cell numbers. Decrease in the luminescence signal after Zika virus infection indicates the cell death caused by Zika virus. Small molecule inhibitors […] the decreased luminescence signal after Zika virus infection, indicating the protective effect of that small molecule on the cell death caused by Zika virus infection. This observed protective effect of small molecules against Zika virus induced cell death may result from inhibition of virus replication or cellular response to the virus infection.
Assay Protocol Summary: The medium for astrocytes contains AM basal medium (ScienCell, Cat.# 1801), AGS (ScienCell, Cat.# 1801), 10% FBS, and 1% Pen/Strep. The ATP content assay kit (PerkinElmer, Cat.# 6016731) was used to determine cell viability. The reagent was reconstituted and prepared as described by the manufacturer. Cells were seeded in 384- or 1536-well assay plates and cultured at 37 C with 5% CO2 for 16 to 20 hours. The typical cell seeding density in the 1536-well plate assay is 350 cells/well in 3 ul medium for astrocytes in the tissue cultured treated/PDL coated plates. Compounds were added to cells and incubated for one hour before addition of ZIKV solution to cells (2 FFU/cell). After incubation at 37 C with 5% CO2 for 72 hours, the reagent mixture of the ATP content assay kit was added to each well, followed by incubation at room temperature for 10 minutes. The luminescence intensity of the assay plates was measured using a ViewLux plate reader (PerkinElmer). […] The percentage inhibitions of the decreased cell viability by small molecule inhibitors were then calculated.

| SMILES | protection from virus-induced death | Potency |
| --- | --- | --- |
| O=C(O)c1cc([N+](=O)[O-])ccc1NCCCc1ccccc1 | -1.03% |  |
| O=c1oc2cc(O)ccc2s1 | 6.44% |  |
| CN(C)c1ccc(C(=C2C=CC(=[N+](C)C)C=C2)c2ccccc2)cc1 | -10.5% |  |
| O=C(O)c1cccc(-c2noc(-c3ccccc3F)n2)c1 | -5.89% |  |
| CS(=O)(=O)c1ccc(-c2cn3ccccc3n2)cc1 | -6.51% |  |
| O=C(O)[C@H](CC(=O)N1C[C@@H]2CCCC[C@H]2C1)Cc1ccccc1 | 6.96% |  |
| CCCS(=O)c1ccc2nc(NC(=O)OC)[nH]c2c1 (stereo not given) | 5.95% |  |
| CC[C@]1(O)C[C@H]2CN(CCc3c([nH]c4ccccc34)[C@@](C(=O)OC)(c3cc4c(cc3OC)N(C=O)[C@H]3[C@@](O)(C(=O)OC)[C@H](OC(C)=O)[C@]5(CC)C=CCN6CC[C@]43[C@@H]65)C2)C1 | 0.154% |  |
| O=C(OCc1ccccc1)c1ccc(O)cc1 | -3.82% |  |
| C[C@@H](N)c1ccc(C(=O)Nc2ccnc3[nH]ccc23)cc1 | 6.59% |  |
| Oc1ccc([C@H]2CNCc3c2ccc(O)c3O)cc1O | 2.33% |  |
| CCCSc1ccc2nc(NC(=O)OC)[nH]c2c1 | 22.8% |  |
| CC(O)=C(C#N)C(=O)Nc1ccc(C(F)(F)F)cc1 | -8.15% |  |
| O=c1c(-c2ccc(O)cc2)coc2cc(O)ccc12 | -6.51% |  |
| COc1cc2nc(N3CCN(C(=O)C4CCCO4)CC3)nc(N)c2cc1OC (stereo not given) | 3.64% |  |
| CCC(C(=O)O)c1ccc(N2Cc3ccccc3C2=O)cc1 (stereo not given) | -4.84% |  |
| CC(C)c1ccc2oc3nc(N)c(C(=O)O)cc3c(=O)c2c1 | -9.76% |  |
| O=C(/C=C/c1ccc(O)cc1)c1ccc(O)cc1O | 16.2% |  |
| COc1cccc2c1C(=O)c1c(O)c3c(c(O)c1C2=O)C[C@@](O)(C(=O)CO)CC3OC1CC(N2CCOC(OC)C2)C(O)C(C)O1 (stereo not given in full) |  | 0.436 µM (active) |
| O=C(Nc1ccc(OC(F)(F)F)cc1)c1sccc1NCc1ccnc2ccccc12 | 20.3% |  |

| SMILES | protection from virus-induced death | Potency |
| --- | --- | --- |
| c1ccc(CCNc2nc(-c3ccccc3)cs2)cc1 | -4.1% |  |
| CNC(=O)c1ccccc1Sc1ccc2c(/C=C/c3ccccn3)n[nH]c2c1 | -2.44% |  |
| Cc1nc(N)sc1-c1ccnc(Nc2ccc(N3CCOCC3)cc2)n1 | 1.74% |  |
| CC(C)Oc1ccc2c(=O)c(-c3ccccc3)coc2c1 | -5.36% |  |
| CC(=O)Nc1ccc([C@H](C)C(=O)Nc2ncc(C(C)C)s2)cc1 |  | 4.89 µM (active) |
| [O-][n+]1ccccc1SSc1cccc[n+]1[O-] | -9.35% [at 88.3 µM] |  |
| CC(O)CN1CCN(CC(=O)[O-])CCN(CC(=O)[O-])CCN(CC(=O)[O-])CC1.[Gd+3] (stereo not given) | 7.51% |  |
| Nc1nc2ccc([N+](=O)[O-])cc2s1 | 0.8% [at 88.3 µM] |  |
| O=C(Oc1ccccc1)c1cccc(C(=O)Oc2ccccc2)c1 | 3.3% [at 96.3 µM] |  |
| CC(=NNC(=S)N1CCC1)c1ccccn1 | -5.84% |  |
| Cc1cccc(C#Cc2ccccc2)n1 | -0.738% |  |
| CC1(C)Cc2c(sc(NC(=S)NC(=O)c3ccccc3)c2C(=O)O)CO1 | 2.03% |  |
| S=C(SSC(=S)N1CCCCC1)N1CCCCC1 |  | 7.74 µM (active) |
| CCOC1OC(=O)C[C@H]1NC(=O)[C@@H]1CCCN1C(=O)[C@@H](NC(=O)c1ccc(N)c(Cl)c1)C(C)(C)C (stereo not given in full) | 1.13% |  |
| O=c1c2ccccc2nc2n1CCc1c-2[nH]c2ccccc12 | 17% |  |
| CCCCCCCC/C=C/C(=O)O | -1.29% |  |
| Cc1cccc(/C=C/c2ccccc2)n1 | 8.77% |  |
| CN1CC[C@@]2(C)c3cc(OC(=O)Nc4ccccc4)ccc3N(C)[C@@H]12 | 4.98% |  |
| C/C(=N\O)c1ccc(OCC(=O)N2CCCCC2)cc1 | -5.29% |  |
| CC=CC[C@@H](C)C(=O)[C@H]1C(=O)N[C@@H](C(C)C)C(=O)N(C)CC(=O)N(C)[C@@H](CC(C)C)C(=O)N[C@@H](C(C)C)C(=O)N(C)[C@@H](CC(C)C)C(=O)N[C@@H](C)C(=O)N[C@H](C)C(=O)N(C)[C@@H](CC(C)C)C(=O)N(C)[C@@H](CC(C)C)C(=O)N(C)[C@@H](C(C)C)C(=O)N1C | -4.94% |  |
